An excerpt weighted towards active compounds, which were near 0.92% of everything screened.
RECQ1 helicase: inhibitors of human RECQ1 DNA helicase | P46063 | RECQ1 DNA unwinding, red fluorescence kinetic read | 240,000 compounds, 0.54% hits | Potency, µM (top dose mostly 57.3 µM), for the others: at the top dose activity, negative = inhibition, hits mostly inhibitors | AID 2549;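 further: plate controls were vehicle for no effect and no enzyme for full effect; nearly all actives have a fitted effect of over 30% in size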
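50 nM RECQ1T1 preincubated 15 min with compound in Tris pH 8.0 buffer with MgCl2, DTT, Tween-20 and 2.5 ug/ml poly(dI-dC); started with 200 nM TAMRA/BHQ-2 forked duplex and 2 mM ATP. Unwinding read as fluorescence (525/598 nm), two reads 2 h apart.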
BLM helicase inh: Bloom syndrome helicase (human) inhibition; P54132; recombinant BLM DNA unwinding, fluorescence dequenching; Potency, µM (top dose mostly 56.1 µM), without a hit: top-dose activity change, negative = inhibition, hits mostly inhibitors; 350,000 compounds, 0.2% hits;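 further: plate controls were vehicle for no effect and no enzyme for full effect; nearly all actives have a fitted effect of over 35% in size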
APE1 inh-1: blocks human APE1 abasic DNA cleavage. 350,000 compounds, 0.35% hits. recombinant APE1, TAMRA/BHQ-2 abasic DNA cleavage fluorescence. P27695. Potency, µM (highest dose often 65.8 µM), inactives show top-dose activity change, negative = inhibition, usual class: inhibitors. AID 2517;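 further: plate controls were vehicle for no effect and reference inhibitor for full effect; nearly all actives have a fitted effect of over 55% in size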
Target sequence (P27695 whole entry, looked up): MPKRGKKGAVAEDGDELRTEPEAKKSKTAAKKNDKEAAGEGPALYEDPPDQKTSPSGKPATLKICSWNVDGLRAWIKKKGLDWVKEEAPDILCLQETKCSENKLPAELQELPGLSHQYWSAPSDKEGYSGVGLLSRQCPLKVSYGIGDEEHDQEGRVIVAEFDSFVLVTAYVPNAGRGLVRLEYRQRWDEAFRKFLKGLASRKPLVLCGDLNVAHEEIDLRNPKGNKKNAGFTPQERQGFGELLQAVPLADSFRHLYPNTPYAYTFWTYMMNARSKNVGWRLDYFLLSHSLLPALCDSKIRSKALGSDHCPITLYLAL
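Incision of a quenched TAMRA/BHQ-2 THF abasic-site duplex (50 nM) by 0.75 nM APE1, after 15 min compound preincubation, measured as fluorescence increase over three 60 s reads. Values normalized to buffer, DMSO and NSC13755 control wells.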
TDP1 block: TDP1 (human) enzyme inhibition; recombinant TDP1, AlphaScreen DNA substrate cleavage; 350,000 compounds, 0.28% hits; Q9NUW8; Potency, µM (doses to about 130 µM), inactives show top-dose activity change, negative = inhibition, actives largely listed as inhibitors; further: nearly all actives have a fitted effect of over 40% in size
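Enzyme-compound mixtures sat 15 min at room temperature, followed by a 5 min reaction with 15 nM final substrate and 10 min with AlphaScreen beads. Recombinant human Tdp1 was used at 1 nM final.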
FEN1 inh: blocks human flap endonuclease 1; Potency, µM (doses to about 114 µM), inactives show at the highest dose activity change, negative = inhibition, hits mostly inhibitors; Recombinant FEN1 flap cleavage, fluorescence, 15 min; 390,000 compounds, 0.35% hits; further: nearly all actives have a fitted effect of over 65% in size
Target sequence (P39748 whole entry, looked up): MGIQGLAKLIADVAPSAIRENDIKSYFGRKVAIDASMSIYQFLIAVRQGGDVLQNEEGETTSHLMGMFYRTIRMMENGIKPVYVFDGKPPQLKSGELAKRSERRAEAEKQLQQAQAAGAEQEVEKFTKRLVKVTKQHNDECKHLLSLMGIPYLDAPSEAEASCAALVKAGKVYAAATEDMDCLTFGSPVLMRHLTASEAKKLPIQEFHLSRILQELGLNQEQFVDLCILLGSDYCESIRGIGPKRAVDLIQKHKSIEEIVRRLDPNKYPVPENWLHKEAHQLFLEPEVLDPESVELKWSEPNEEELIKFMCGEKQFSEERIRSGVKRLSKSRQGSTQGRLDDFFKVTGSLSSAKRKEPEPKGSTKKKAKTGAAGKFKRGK
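Reaction started by adding substrate (50 nM final) to 10 nM enzyme after 15 min room-temperature compound preincubation. Reads at 0 and 15 min, with data normalized and fitted to a four-parameter Hill equation.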
DNA dye displace: counter-screen for APE1 inhibitors: DNA dye displacement; AID 2564; 480 compounds, 7% hits; shares compounds with APE1 inh-1; Potency, µM (top dose mostly 28.5 µM), without a hit: top-dose activity change, negative = inhibition, hits mostly inhibitors; DNA fluorescent dye displacement counterscreen, fluorescence;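 further: loss of thiazole orange fluorescence as the dye is displaced from duplex DNA; 0% = ThO with dsDNA and no compound and -100% = ThO without dsDNA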
EndoIV counter: Endo IV (E. coli) inhibition counter-screen; AID 2565; Potency, µM (titrated, usually from 27.1 µM), inactives show at the top dose activity change, negative = inhibition, actives largely listed as inhibitors; E. coli Endo IV, fluorogenic AP-site DNA cleavage; shares compounds with APE1 inh-1; 560 compounds, 4% hits;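 further: plate controls were uninhibited enzyme wells for no effect and no enzyme buffer wells for full effect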
APE1 inh-2: confirmation of inhibitors of human APE1 endonuclease. shares compounds with APE1 inh-1. purified APE1, fluorogenic abasic-site DNA cleavage. Potency, µM (series often up to 57.1 µM), inactives show at the top dose activity change, negative = inhibition, most hits filed as inhibitors. 750 compounds, 44% hits. AID 2572; further: nearly all actives have a fitted effect of over 30% in size
APE1 FP: displaces DNA from human APE1 in FP assay. AID 2573. Potency, µM (doses to about 28.5 µM), for the others: at the top dose activity, negative = inhibition, actives largely listed as inhibitors. APE1 binding to TAMRA-labelled double-stranded DNA, fluorescence polarization displacement. shares compounds with APE1 inh-1. 480 compounds, 7% hits
* hit, by the source's call; i = inactive; ? = inconclusive; nt = no result given; ! = not active in a repeat; [ ] = remark or other dose. The call rests on the fitted dose curve; in most records, active means well fitted curve in the direction sought with a large enough effect; inconclusive means small, poorly fitted or top-dose-only effect, or another doubt; inactive means no such curve, though single readings can be large; an effect the other way counts as inactive or inconclusive. Unless noted, on the % scale 0 is the no-effect control and ±100 the full control effect; potency means the concentration at half of the fitted maximal effect.

SMILES	RECQ1 helicase	BLM helicase inh	APE1 inh-1	TDP1 block	FEN1 inh	others
c1ccc(-c2csc(N3CCCCCC3)n2)cc1	-2.9%	-3.6%	-4.0%	3.1%	10.7%
C=C(CCC12O[C@H](C(=O)O)[C@@](O)(C(=O)O)[C@](C(=O)O)(O1)[C@H](OC(=O)/C=C/[C@@H](C)C[C@@H](C)CC)[C@H]2O)[C@@H](OC(C)=O)[C@H](C)Cc1ccccc1	i	22.4µM*	-6.2%	6.1%	nt
Cc1cccc(C(=O)OC2CCN(C)CC2)c1	-3.3%	-4.1%	-0.1%	0.0%	-1.1%
O=C(COC(=O)CCNS(=O)(=O)c1cccc(C(F)(F)F)c1)NC(=O)NC1CCCCC1	-11.1%	-6.4%	?	3.9%	-7.1%	DNA dye displace=-9.7%;EndoIV counter=-0.1%;APE1 inh-2=?;APE1 FP=3.1%
Cc1ccc(C(=O)Nc2nc3nc(-c4ccccc4)cc(=O)n3[nH]2)cc1	-5.4%	1.3%	-0.5%	44.7µM*	13.9%	APE1 inh-2=?
COc1ccc2c(c1)c(=O)oc1cc3oc(C)c(C)c3cc12	-11.6%	-15.9%	?	nt	nt	DNA dye displace=37.6%;EndoIV counter=-2.0%;APE1 inh-2=5.62µM*;APE1 FP=-3.5%
N#C/C(=C/c1ccc(-c2cc(C(=O)O)cc(C(=O)O)c2)o1)c1nc2ccccc2s1	?	55.4%	?	nt	nt	DNA dye displace=?;EndoIV counter=?;APE1 inh-2=14.1µM*;APE1 FP=-8.0%
O=C(Nc1cccnc1Cl)c1ccc(=O)oc1	?	55.5%	31.6µM*	nt	20µM*
CC1=CN2C(=N)/C(=C/c3ccco3)C(=O)N=C2S1	-25.8%	-6.8%	6.7%	0.0%	3.3%
NS(=O)(=O)c1ccc(N=Nc2ccc(=O)[nH]c2O)cc1	-0.1%	-2.6%	15.8µM*	44.7µM*	79.4µM*	APE1 inh-2=?
O=C(NCCc1ccccc1)c1nccc2ccccc12	nt	nt	22.8%	-4.8%	-5.2%
CC(=O)/C=C/c1ccc2ccccc2n1	-11.0%	-3.8%	10.5%	0.0%	1.1%
COc1cccc(/C=C2/NC(=O)N(CC(=O)Nc3ccc(C)cc3)C2=O)c1OCc1cccc(C(=O)O)c1	nt	?	?	3.1%[0.0935 µM]	?
Cc1ccc2nc(NC(=O)CCCC(=O)O)sc2c1	i	-3.8%	?	nt	-6.1%	DNA dye displace=-5.4%;EndoIV counter=3.8%;APE1 inh-2=?;APE1 FP=-26.5%
CCOC(=O)NC1(Nc2ccc(Cl)cn2)Oc2ccccc2O1	22.4µM*	-7.0%	2.51µM*	nt	nt	APE1 inh-2=-22.1%
O=C(CSc1nc(O)cc(=O)[nH]1)N1c2ccccc2Sc2ccccc21	-4.5%	-2.5%	0.1%	8.4%	-18.8%
CC(=O)OC1CC2C(C)(C)C(O)CC[C@@]2(C)C2CC[C@@]3(C)C(c4ccoc4)OC(=O)C4OC43[C@]12C (some centres not stated)	-6.3%	-2.5%	?	15.2%[56.1 µM]	nt	DNA dye displace=1.0%[57.1 µM];EndoIV counter=0.8%[57.1 µM];APE1 inh-2=?;APE1 FP=0.3%[57.1 µM]
O=C(CSc1nnc(SCc2cccc3ccccc23)s1)N/N=C/c1c[nH]c2ccccc12	-7.6%	-4.2%	-3.5%	3.2%	8.6%
C[N+]1=C(/C=C/Nc2ccccc2Cl)C(C)(C)c2ccccc21	?	-1.1%	?	9.4%	7.7%
N[C@@H](CSS(=O)(=O)O)C(=O)O	-5.8%	-4.3%	?	39.8µM*!	nt
Cc1ccc(Cl)cc1N1CCN(C(=O)c2cnc(N3CCOCC3)c3ccccc23)CC1	nt	0.2%	nt	3.3%	-4.6%
COc1ccccc1CC(=O)Nc1ccc2nc(Nc3cccc(Cl)c3)cc(C)c2c1	nt	-0.2%	nt	5.0%	11.1%
COc1ccc(-c2ccccc2C2C3C=CCCC3(C)C(=O)N2Cc2ccccc2)cc1 (configuration not stated)	-8.0%	-10.0%	-6.4%	10.3%	-6.3%
COc1cc2c(NC3CCN(C)CC3)nc(N3CCCN(C)CC3)nc2cc1OCCCCCCN(C)C	nt	nt	nt	nt	22.4µM*
CC(=O)OC1CC[C@@]2(C)C3=CC(=O)[C@]4(C)C(CC5OC6(OCC(C)CC6Br)C(C)C54)C3CC[C@H]2C1 (some centres not stated)	-6.2%	-2.1%	8.7%	4.5%[56.1 µM]	nt
SMILES	RECQ1 helicase	BLM helicase inh	APE1 inh-1	TDP1 block	FEN1 inh	others
COc1ccc(/C=N/NC(=O)c2cccc(NC(=O)c3ccc(F)cc3)c2)c(C(=O)O)c1OC	i	-12.0%	14.9%	50.1µM*	3.4%	APE1 inh-2=-9.4%
OC1C(Br)=Cc2ccccc21 (configuration not stated)	nt	nt	nt	nt	0.5%
Cc1cc(C=O)c(C)n1-c1ccc(Cl)c(C(=O)O)c1	28.2µM*	-2.8%	5.62µM*	44.7µM*	?	DNA dye displace=5.8%;EndoIV counter=8.4%;APE1 inh-2=8.91µM*;APE1 FP=-23.0%
CC(C)c1ccc(S(=O)(=O)/N=C2/C=C(Sc3ncn[nH]3)C(=O)c3ccccc32)cc1	-0.2%	10µM*	4.5%	6.5%	79.4µM*
CCCCNC(=O)COC(=O)c1c2c(nc3ccccc13)/C(=C/c1cccs1)CC2	5.0%	-19.9%	10.2%	2.2%	2.3%
O=C(CSc1nc2ccccc2c(=O)[nH]1)Nc1ccc(C(=O)O)cc1	15.8%	-1.9%	-7.0%	50.1µM*	1.1%	APE1 inh-2=-9.3%
Cc1nc2ccc(NC(=S)N3CCOCC3)cc2nc1C	18.5%	-9.7%	?	2.6%	2.7%	DNA dye displace=0.1%;EndoIV counter=3.4%;APE1 inh-2=-5.4%[24.4 µM];APE1 FP=6.4%
O=C(CSc1nnc(SCc2ccc(Cl)cc2)s1)N/N=C/c1c[nH]c2ccccc12	i	?	0.2%	22.4µM*	?	APE1 inh-2=-21.0%
O=c1c2c3c(sc2nnn1Cc1ccc(F)cc1)CCCC3	nt	0.1%	nt	-4.7%	-12.0%
Cc1ccc(NC(=O)CN2C(=O)N/C(=C/c3cc(C)n(-c4cccc(C(=O)O)c4)c3C)C2=O)cc1	?	-6.2%	11.2µM*	nt	-3.1%
CC1CCCN(CCCNC(=O)c2cc3c(Cl)nc4ccccc4c3s2)C1 (configuration not stated)	15.4%	114.3%	-6.5%	3.4%	50.1µM*
C=C(C)CC1N(c2cccc(OC)c2)C(=O)C2C(C(=O)O)C3C=CC21O3 (configuration not stated)	-8.1%	0.2%	-2.3%	2.9%	-14.8%
COC(=O)\C(C(C)=O)=C(/C=C/C=C/C=C/N(C)C)N(C)C	25.1µM*	-15.6%	7.94µM*	3.16µM*	?
COc1ccc(Nc2nc(N3CCCC3)nc3ccccc23)c(OC)c1	-15.5%	52.4%	?	-2.3%	50.1µM*
O=c1c2ccccc2nc(COc2ccccc2)n1/N=C/c1ccc(O)c(O)c1	28.2µM*	-26.0%	?	6.5%	-4.1%	DNA dye displace=?;EndoIV counter=51.1%;APE1 inh-2=?;APE1 FP=7.1%
O=C1C(SCCO)=C(SCCO)C(=O)c2ccccc21	?	8.91µM*	?	11.3%[56.1 µM]	?
Cn1cnnc1SCC(=O)Nc1nc(-c2ccccc2)cs1	-4.1%	-22.2%	?	35.5µM*	-0.4%	DNA dye displace=-7.8%;EndoIV counter=-0.8%;APE1 inh-2=?;APE1 FP=8.4%
Nc1cccc(S(=O)(=O)O)c1	22.2%	nt	?	14.9%	nt

Compound activity: PubChem BioAssay, National Center for Advancing Translational Sciences (NCATS)
